Results from PubChem BioAssay AID449764 (Southern Research Specialized Biocontainment Screening …, 2010).
Screen size: about 2,300 compounds; about 1,700 (74%) were called active. No rule for the calls is given here. The set was probably picked from earlier hits. Some of the results follow. Results with a measured potency or affinity are listed apart.

Assay: Confirmatory growth inhibition assay, Mycobacterium tuberculosis H37Rv, absence of glycerol (AID 449764);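 also: growth read after 7 days of incubation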
Details: no glycerol; series mostly up to 100 µM

For `Cc1ccccc1C1C(C#N)=C2N=C(N)c3c(sc4c3CCCCC4)N2C2=C1C(=O)CC(C)(C)C2` (configuration not stated), which outcome is on record?
Its outcome is “inactive”.

Which outcome does the source give for `C[C@]12CCC(=O)C[C@@H]1CC[C@@H]1[C@@H]2CC[C@]2(C)C=CC[C@@H]12` here?
Its outcome is “inactive”.

Which outcome does the source give for `Cn1c(=S)c2[nH]c(SCCN3CCCC3)nc2n(C)c1=O` here?
The outcome was “inactive”.

Which outcome does the source give for `CCOC(=O)c1ccc(N=C(CC)c2c(O)n(C)c(=O)n(C)c2=O)cc1` here?
Its outcome is “inactive”.

Which outcome does the source give for `CCCN(CC1CC1)C(=O)COC(=O)c1ccc2c(c1)C(=O)N(c1ccc(OCC)cc1)C2=O` here?
Its outcome is “inactive”.

With `CN(C(=O)COC(=O)/C=C/c1ccc(Cl)c(Cl)c1)c1c(N)n(Cc2ccccc2)c(=O)[nH]c1=O` as the molecule, how does the outcome read?
Its outcome is “inactive”.

With `C=CCOc1ccc(/C=C/C(=O)OCC(=O)NCC2CCCO2)cc1` (configuration not stated) as the molecule, how does the outcome read?
Its outcome is “inactive”.

Which outcome does the source give for `CC(C)c1ccc(-c2nn(-c3ccccc3)cc2C(=O)NCC2CCCO2)cc1` (configuration not stated) here?
The outcome was “inactive”.

Which outcome does the source give for `O=S(=O)(c1ccc(Cl)cc1)N1CCC(n2cnc3cc(C(F)(F)F)ccc32)CC1` here?
The outcome was “inactive”.

For `O=C1NC(=Nc2ccccc2)S/C1=C\C=C\c1ccco1`, which outcome is on record?
Its outcome is “inactive”.

With `CCCC(O)(CCC)C(=O)NNc1ccc(C)cc1` as the molecule, how does the outcome read?
The outcome was “inactive”.

For `CC(=O)N1C(Nc2ccc(Cl)cc2)CCN1c1ccccc1` (configuration not stated), which outcome is on record?
The outcome was “inactive”.

With `CCOc1ccc(N=CNc2ccc(OCC)cc2)cc1` as the molecule, how does the outcome read?
Its outcome is “inactive”.

With `Cc1ccc(C(=O)Nc2ccc3c4c(cccc24)CC3)cc1[N+](=O)[O-]` as the molecule, how does the outcome read?
The outcome was “inactive”.

With `CCn1c(SCC(=O)Nc2nc3ccc(C)cc3s2)nc2c(c1=O)SC(C)C2` (configuration not stated) as the molecule, how does the outcome read?
The outcome was “inactive”.

For `Cc1cc(NC(=O)CCN2C(=O)C3C4C=CC(C4)C3C2=O)ccc1Br` (configuration not stated), which outcome is on record?
The outcome was “inactive”.

Which outcome does the source give for `Cc1ccc(-c2ccc(=O)n(CC(=O)N3CCN(c4cc(Cl)ccc4C)CC3)n2)cc1` here?
The outcome was “inactive”.

With `CCOC(=O)c1ccc(N=Cc2c(O)c3ccccc3oc2=O)cc1` as the molecule, how does the outcome read?
The outcome was “inactive”.

For `O=C(CCC1CCCC1)c1c(O)c2ccccc2oc1=O`, which outcome is on record?
Its outcome is “inactive”.

Which outcome does the source give for `CCCCCCCCCCC[C@@H](C[C@@H]1OC(=O)[C@H]1CCCCCC)OC(=O)[C@H](CC(C)C)NC=O` here?
The outcome was “inactive”.

For `COc1cccc(/C=C/c2nc(C#N)c(NCC(C)C)o2)c1`, which outcome is on record?
Its outcome is “inactive”.

For `O=C(O)Cc1c[nH]c2ccc(O)cc12`, which outcome is on record?
Its outcome is “inactive”.

Which outcome does the source give for `O=C1C(=O)c2ccccc2C(O)=C1C1CCC(c2ccc(Cl)cc2)CC1` (configuration not stated) here?
The outcome was “inactive”.

Which outcome does the source give for `O=C1C(c2ccccc2)=[N+]([O-])c2ccccc21` here?
Its outcome is “inactive”.

Which outcome does the source give for `COc1ccc(N=C/C=C2/C=C(c3ccccc3)OC(C)(C)O2)cc1` here?
Its outcome is “inactive”.

Which outcome does the source give for `CCCCOC(=O)c1ccc(O)cc1` here?
Its outcome is “inactive”.

For `CCOc1ccc(/C=C/C2=Cc3c(sc(NC(=O)CSc4n[nH]c(N)n4)c3C#N)C(C)(C)C2)cc1`, which outcome is on record?
Its outcome is “inactive”.

For `Cc1ccc(C(=O)COC(=O)C2CC(=O)N(c3nc(-c4ccccc4)cs3)C2)cc1C` (configuration not stated), which outcome is on record?
Its outcome is “inactive”.

Which outcome does the source give for `Cc1cc(C)n2[nH]c(=O)c(N=Nc3cccc(C(F)(F)F)c3)c2n1` here?
The outcome was “inactive”.

For `O=c1ccn(-c2ccccc2)[nH]1`, which outcome is on record?
Its outcome is “inactive”.

With `Cc1[nH]n(-c2ccccc2)c(=S)c1C=NCCCN=Cc1c(C)[nH]n(-c2ccccc2)c1=S` as the molecule, how does the outcome read?
The outcome was “inactive”.

Which outcome does the source give for `Cc1c(O)c(=O)n(-c2ccccc2)n1C` here?
The outcome was “inactive”.

Which outcome does the source give for `O=C(OCC(=O)C12CC3CC(CC(C3)C1)C2)c1ccc(O)cc1O` here?
Its outcome is “inactive”.

Which outcome does the source give for `CC(=O)NC1C(c2nc3ccccc3s2)=C(c2ccccc2)C(=O)N1c1ccc(C)cc1` (configuration not stated) here?
The outcome was “inactive”.

With `CCc1ccc(N=CC23c4ccccc4C(c4ccccc42)C2C(=O)N(c4ccc(OC)cc4)C(=O)C23)cc1` (configuration not stated) as the molecule, how does the outcome read?
The outcome was “inactive”.

For `COc1ccc(NCc2n[nH]nc2-c2ccccc2)cc1Cl`, which outcome is on record?
The outcome was “inactive”.

Which outcome does the source give for `C=CCSc1n[nH]c(-c2ccc(OCCCC)cc2)n1` here?
Its outcome is “inactive”.

For `O=C(O)C1CC=CCC1C(=O)NNc1ccccc1` (configuration not stated), which outcome is on record?
The outcome was “inactive”.

For `CCOP(=O)(OCC)/C(=C/N1CCCCC1)NC(=O)c1ccccc1`, which outcome is on record?
The outcome was “inactive”.

Which outcome does the source give for `CCOc1cc(C(=O)OCc2ccc(C(=O)OC)o2)cc(Br)c1OC` here?
Its outcome is “inactive”.

Which outcome does the source give for `Cc1nc2cc(C(F)(F)F)ccc2n1C1CCN(Cc2nnnn2Cc2ccc3c(c2)OCO3)CC1` here?
The outcome was “inactive”.

For `Cc1ccc(NC2Sc3ccccc3NC2=O)cc1Cl` (configuration not stated), which outcome is on record?
Its outcome is “inactive”.

Which outcome does the source give for `Cc1nc2sccn2c1-c1nc(-c2cc3ccccc3o2)cs1` here?
Its outcome is “inactive”.

With `Cc1ccc(-c2nnc(NCc3nc4ccccc4[nH]3)c3ccccc23)cc1S(=O)(=O)N1CCCCC1` as the molecule, how does the outcome read?
Its outcome is “inactive”.

Which outcome does the source give for `Cn1ccnc1C(O)c1cc(C(C)(C)C)c(O)c(C(C)(C)C)c1` (configuration not stated) here?
The outcome was “inactive”.

For `COc1ccc(NC(=O)c2oc3ccc(S(=O)(=O)N4CCOCC4)cc3c2C)cc1`, which outcome is on record?
The outcome was “inactive”.

For `O=C(N/N=C/c1c(F)c(F)c(F)c(F)c1F)c1cccc(S(=O)(=O)N2CCOCC2)c1`, which outcome is on record?
The outcome was “inactive”.

For `CC(C)(C)c1ccc(C2C3=C(CCCC3=O)NC3=C2C(=O)c2ccccc23)cc1` (configuration not stated), which outcome is on record?
The outcome was “inactive”.

Which outcome does the source give for `CC(C(=O)NC(=O)NC1CCCCC1)N(C)CC(=O)Nc1ccc(F)c(F)c1F` (configuration not stated) here?
The outcome was “inactive”.

With `Cc1ccccc1C(=O)Nc1ccc(-c2nc3ccc(C(=O)c4ccccc4)cc3[nH]2)cc1` as the molecule, how does the outcome read?
Its outcome is “inactive”.

With `ClC1=C(Cl)C(Cl)=C(Cl)C1=C/C=C/c1ccccc1` as the molecule, how does the outcome read?
The outcome was “inactive”.

For `CC(C)c1ccc2[nH]c(O)c(N=NC(=O)c3ccc(CSc4nncn4C)cc3)c2c1`, which outcome is on record?
Its outcome is “inactive”.

Which outcome does the source give for `CCOc1ccc(NC(=O)CSc2cn[nH]n2)cc1` here?
The outcome was “inactive”.

Which outcome does the source give for `COC(=O)c1ccc(CSc2nc3cc(Cl)ccc3o2)cc1` here?
Its outcome is “inactive”.

With `CCOC(=O)c1ccc(N=C2SC(C(=O)Nc3ccc(C(=O)O)cc3)CC(=O)N2Cc2cccs2)cc1` (configuration not stated) as the molecule, how does the outcome read?
The outcome was “inactive”.

With `CCC(C)Nc1nc2c(C)cccn2c(=O)c1C=Nc1ccc(OC)cc1` (configuration not stated) as the molecule, how does the outcome read?
The outcome was “inactive”.

For `COc1ccc(NC2(c3ccc(Cl)cc3)C(=O)c3ccccc3C2=O)cc1`, which outcome is on record?
Its outcome is “inactive”.

With `COc1ccc(C(=O)NNc2ccccc2)cc1OC` as the molecule, how does the outcome read?
The outcome was “inactive”.

With `CC(C)C(=O)Nc1cccc(-c2nc3ccccc3c(=O)o2)c1` as the molecule, how does the outcome read?
The outcome was “inactive”.

For `Cn1c(=O)c2cc(NCc3ccccc3)nnc2n(C)c1=O`, which outcome is on record?
Its outcome is “inactive”.

Which outcome does the source give for `Cc1ccc(C(=O)N2N=C(CC(C)C)CC2(O)C(F)(F)F)o1` (configuration not stated) here?
The outcome was “inactive”.

For `CCOc1ccc(C2=Nc3ccc(Br)cc3C(c3ccc(N4CCOCC4)cc3)=NN2)cc1`, which outcome is on record?
The outcome was “inactive”.

For `CCOc1ccc(N2CCc3c(C)nc(SC)nc32)cc1`, which outcome is on record?
The outcome was “inactive”.

For `Cc1nc(Nc2ccc(Cl)c(Cl)c2)sc1C(=O)Nc1ccccc1`, which outcome is on record?
The outcome was “inactive”.

With `Cc1ccc(NC(=O)c2ccc(CSc3nnc(C)s3)cc2)c(C)c1` as the molecule, how does the outcome read?
The outcome was “inactive”.

With `CCCCN(CC)c1nc(N)c2c(N)nc(OCC)cc2c1C#N` as the molecule, how does the outcome read?
Its outcome is “inactive”.

With `CC(C)C[C@H]1C(=O)N2CCC[C@H]2[C@]2(O)O[C@](NC(=O)C3C=C4c5cccc6[nH]c(Br)c(c56)C[C@H]4N(C)C3)(C(C)C)C(=O)N12` (some centres not stated) as the molecule, how does the outcome read?
The outcome was “inactive”.
